Assay outcomes (PubChem)
MCF10A rerep: A quantitative high throughput screen for small molecules that induce DNA re-replication in MCF 10a normal breast cells | Potency, µM (highest dose often 46.1 µM), usual class: activators | MCF 10A DNA re-replication, Hoechst nuclear intensity, 48 h | 350,000 compounds, 2.9% hits; note: nearly all actives have a fitted effect of over 50% in size
KCNH2 3.1 inh: qHTS for Inhibitors of KCHN2 3.1: Mutant qHTS; Potassium voltage-gated channel subfamily H member 2, brain isoform KCNH2 3.1 (human); U2OS KCNH2 3.1, thallium flux FluxOr; hits give low values; activity change, % (tested at about 1.8 µM); 340,000 compounds, 0.95% hits;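 active = maximum activity change below -70%; inconclusive = maximum activity change from -70% to -50%; inactive = maximum activity change above -50%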;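 note: thallium influx rate constant from kinetic fluorescence after stimulation buffer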
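Kinetic fluorescence (2 min after stimulation buffer) measures Tl+ influx through KCNH2 3.1 expressed by viral transduction in U2OS cells; the rate constant is normalized against DMSO controls serving as positive and negative references.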
KCNH2 WT inh: qHTS for Inhibitors of KCHN2 3.1: Wildtype qHTS; Voltage-gated inwardly rectifying potassium channel KCNH2 (Homo sapiens), Q12809; U2OS, BacMam KCNH2, thallium flux FluxOr; hits give low values; activity change, % at 1.84 µM; 340,000 compounds, 0.37% hits;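 active = maximum activity change below -70%; inconclusive = maximum activity change between -70% and -50%; inactive = maximum activity change above -50%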
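U2OS cells transduced with wild-type KCNH2 virus are loaded with FluxOr dye for 45 min, and thallium flux is measured in kinetic reads before and after stimulation buffer. Rate constants are normalized to DMSO controls.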
KB-V1 MDR tox: qHTS assay for MDR1-selective chemotherapeutics: Primary screen using the drug-selected MDR subline cells KB-V1. KB-V1 MDR cells viability, CellTiter-Glo, 72 h. Potency, µM (highest dose often 46.1 µM), actives largely listed as cytotoxic. 400,000 compounds, 3.4% hits; note: nearly all actives have a fitted effect of over 60% in size
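Compound-treated KB-V1 multidrug-resistant cells, 72 h, 37 degrees C; viability by CellTiter-Glo. Fitted qHTS curves give the values.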
SW480 rereplic: A quantitative high throughput screen for small molecules that induce DNA re-replication in SW480 colon adenocarcinoma cells. SW480 DNA re-replication, Hoechst DNA content imaging, 48 h. Potency, µM (top dose mostly 46.1 µM), actives largely listed as activators. 340,000 compounds, 1.8% hits. AID 624297, 2012; note: nearly all actives have a fitted effect of over 55% in size
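DNA re-replication was detected as more nuclei of elevated Hoechst intensity after 48 hr exposure to compound (23 nL pinned per well of 250 cells).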
KB-3-1 tox: qHTS assay for MDR1-selective chemotherapeutics: Primary screen using the parental adenocarcinoma cell KB-3-1; 400,000 compounds, 1.4% hits; Potency, µM (titrated, usually from 46.1 µM), most hits filed as cytotoxic; KB-3-1 viability, CellTiter-Glo ATP luminescence, 72 h; note: nearly all actives have a fitted effect of over 60% in size
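Parental KB-3-1 viability, qHTS format: 72 h compound exposure, 37 °C; CellTiter-Glo; media-only wells and DMSO plates as controls; concentration-effect fits on corrected data.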
Large screens that a line does not name were inactive. Sampled rows, rich in hits. Any-hit rate of the full collection: about 7.6%. Unless noted, calls come from the whole dose curve; as a rule, active = well fitted curve in the direction sought with a large enough effect; inconclusive = small, poorly fitted or top-dose-only effect, or another doubt; inactive = no such curve, though single readings can be large; an effect the other way counts as inactive or inconclusive.

O=C(/C=C/c1ccc(Br)cc1)N1CCN(c2cccc(C(F)(F)F)c2)CC1	MCF10A rerep 13µM, KB-V1 MDR tox inconclusive, KB-3-1 tox inconclusive
CN(CC(=O)Nc1ccccc1Cl)CC(=O)Nc1c(F)cccc1F	none
CCOC(=O)c1c(NC(=O)C(NCCN(C)C)c2ccccc2)sc2c1CCCC2 (centres undefined)	MCF10A rerep 18.4µM, SW480 rereplic inconclusive, KB-3-1 tox inconclusive
COc1ccc(OC)c(NS(=O)(=O)c2ccc(Cl)s2)c1	MCF10A rerep inconclusive, KB-V1 MDR tox 16µM, SW480 rereplic inconclusive, KB-3-1 tox inconclusive
N#CC1=C(N)Oc2cc(N)ccc2C1c1ccsc1 (centres undefined)	none
CC(C)C(=O)Nc1ncc(Cc2ccccc2Cl)s1	none
Cc1ccc(C)c(OCC(=O)NC2CCCCCC2)c1	MCF10A rerep inconclusive, KB-V1 MDR tox 13µM
CCc1cc(SC#N)cc(CC)c1NC(=O)CCl	MCF10A rerep 16µM, KB-V1 MDR tox inconclusive, SW480 rereplic 23µM, KB-3-1 tox 21µM
Cc1nc(SCC(=O)NCc2ccco2)[nH]c(=O)c1C	MCF10A rerep 23.1µM, KB-V1 MDR tox inconclusive, SW480 rereplic inconclusive
Cc1nnn(-c2nonc2N)c1C(=O)N/N=C/c1ccccc1O	KB-V1 MDR tox inconclusive, SW480 rereplic 2.6µM, KB-3-1 tox inconclusive
COc1ccc(C(C)=O)cc1COc1ccccc1[N+](=O)[O-]	none
CC1Cc2ccccc2N1C(=O)CSc1nc2c(c(=O)n(C)c(=O)n2C)n1Cc1ccc(F)cc1 (centres undefined)	KB-V1 MDR tox 1.84µM
Cc1ccc(N(CC(O)CN2CCCC2)S(=O)(=O)c2ccc(C)cc2)cc1 (centres undefined)	KCNH2 3.1 inh -104
C=CCn1c(C)cc(C(=O)COc2ccc(C)nc2[N+](=O)[O-])c1C	MCF10A rerep inconclusive, KB-V1 MDR tox inconclusive, SW480 rereplic inconclusive, KB-3-1 tox inconclusive
O=[N+]([O-])c1ccccc1OCCNCc1ccccc1	none
CCCCCCCC[n+]1cccc2c3ccccc3ccc21	MCF10A rerep inconclusive, SW480 rereplic inconclusive, KB-3-1 tox inconclusive
CCOC(=O)CSc1nc(-c2ccc3c(c2)OCO3)ccc1C#N	MCF10A rerep 16µM, KB-V1 MDR tox inconclusive
COC(=O)[C@@H](CC(C)C)NS(=O)(=O)N(Cc1ccccc1)[C@@H](CC(C)C)C(=O)OC	MCF10A rerep inconclusive, KB-V1 MDR tox inconclusive, KB-3-1 tox inconclusive
CCOCCc1nn2c(=O)cc(COC(=O)COc3ccc(C)c(C)c3)nc2s1	KB-V1 MDR tox inconclusive (no result: MCF10A rerep, KCNH2 3.1 inh, KCNH2 WT inh, SW480 rereplic)
Cc1c(Cl)cccc1NC(c1ccc(F)cc1)c1nnc(-c2ccccc2)o1 (centres undefined)	none (no result: MCF10A rerep, KCNH2 3.1 inh, KCNH2 WT inh, SW480 rereplic)
COC(=O)c1sc2ccccc2c1-n1cccc1C(=O)C(=O)Nc1ccc(OC)cc1	KB-V1 MDR tox 8.2µM, KB-3-1 tox 5.8µM
CN1C(C(=O)c2ccccc2)=C(OC(=O)c2ccc(Br)cc2)c2ccccc2S1(=O)=O	none (no result: MCF10A rerep, KCNH2 3.1 inh, KCNH2 WT inh, SW480 rereplic)
O=C(CN1CCOCC1)Nc1ncc(Cc2cccc3ccccc23)s1	MCF10A rerep inconclusive, KB-V1 MDR tox 13µM
CCOCCOC(=O)C1=C(C)NC2=C(C(=O)CC(c3cccs3)C2)C1c1ccsc1 (centres undefined)	KB-V1 MDR tox 21µM
COc1cc(/C=N\NC(=O)c2ccc(Cn3nc([N+](=O)[O-])c(Cl)c3C)o2)ccc1O	none
CCOC(=O)C1=CCN(S(=O)(=O)c2ccc(C)cc2)C1c1ccccc1F (centres undefined)	KB-3-1 tox inconclusive (no result: MCF10A rerep, KCNH2 3.1 inh, KCNH2 WT inh, SW480 rereplic)
COc1ccc(/C=N/Nc2nc(-c3cccc(S(=O)(=O)N4CCCC4)c3)cs2)c(OC)c1	MCF10A rerep inconclusive, KB-V1 MDR tox 2.59µM, KB-3-1 tox 18.4µM
O=C(CCN1CCN(Cc2ccccc2)CC1)Nc1cccc(Br)c1	none
CCSc1ccc(-c2nn(-c3ccccc3)cc2/C=C(/C#N)C(=O)NCCCOC)cc1	MCF10A rerep 15µM, SW480 rereplic inconclusive
CCCn1c(C)cc(C(=O)COc2ccc(C)nc2[N+](=O)[O-])c1C	MCF10A rerep inconclusive, KB-V1 MDR tox 16µM, SW480 rereplic inconclusive
O=C1NC(=S)SC1=Cc1ccccc1Br	MCF10A rerep 15µM, KB-3-1 tox inconclusive
CC(=O)/C(=C/c1ccccc1)C(=O)Nc1ccccc1C	MCF10A rerep inconclusive, KB-3-1 tox inconclusive
CC1CCCCC1NC(=O)CCNS(=O)(=O)c1cc(Br)cnc1N (centres undefined)	none
Cc1c(-c2cccs2)[n+](=O)c2c(n1[O-])CCCC2	none
CC(=O)Oc1ccc(C2=Cc3ccc(OC(C)=O)cc3OC2C)cc1 (centres undefined)	MCF10A rerep 4.1µM, KB-V1 MDR tox inconclusive, SW480 rereplic inconclusive, KB-3-1 tox inconclusive
CS(=O)(=O)c1sc2nc(-c3cccs3)cc(-c3ccccc3)c2c1N	MCF10A rerep 18µM, SW480 rereplic inconclusive
Cc1cccc(OCCNc2cc(N3CCN(C)CC3)ccc2[N+](=O)[O-])c1	KB-V1 MDR tox 16.4µM, SW480 rereplic inconclusive, KB-3-1 tox inconclusive
Cc1onc(-c2ccccc2)c1C(=O)OCC(=O)NC(=O)c1ccccc1	none
CCOc1cc(S(=O)(=O)N2CCN(S(=O)(=O)CC)CC2)c(OCC)cc1-n1cnnn1	none
O=C(c1ccccc1F)N1CCN(Cc2cccc(Cl)c2)CC1	KB-V1 MDR tox 21µM
Cc1ccc(-n2cc(C(=O)c3cc(Cl)ccc3O)cc(C#N)c2=O)cc1	MCF10A rerep inconclusive, KB-V1 MDR tox 16µM
NC(=O)C1(N2CCCCC2)CCN(c2nc(-c3ccc(Br)cc3)cs2)CC1	MCF10A rerep inconclusive, KB-V1 MDR tox 23µM
COc1ccc(CCSc2n[nH]c(C(C)C)n2)cc1	KB-V1 MDR tox inconclusive (no result: MCF10A rerep, KCNH2 3.1 inh, KCNH2 WT inh, SW480 rereplic)
